Reference: PubChem BioAssay (Tox21)
Results filed as inconclusive are left out. Active and inactive are the calls of the source. Unless noted, calls come from the whole dose curve.

What was measured:
[1] = Nuclear factor erythroid 2-related factor 2/antioxidant responsive element (Nrf2/ARE) small molecule agonists: qHTS cell viability counter screen in human keratinocytes (AID 1919968; active = well fitted curve in the direction sought with a large enough effect in the repeat runs; an effect the other way counts as inactive or inconclusive; note: nearly all actives have a fitted effect of over 55% in size; note: potency is the fitted concentration of half-maximal effect)
Outline: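 CellTiter-Fluor fluorescence, read 1 h after reagent, gave viability in the same wells as the ARE-luciferase assay. KeratinoSens cells (1,500/well) had 23 h compound exposure at 37 C/5% CO2 following 5 h plating.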

[2] = Nuclear factor erythroid 2-related factor 2/antioxidant responsive element (Nrf2/ARE) small molecule agonists: luciferase reporter gene qHTS assay in human keratinocytes (AID 1919969); note: nearly all actives have a fitted effect of over 35% in size; note: potency is the fitted concentration of half-maximal effect
[3] = target: KiSS-1 receptor (Homo sapiens) (UniProt Q969F8); assay: Human kisspeptin (KISS1R) small molecule agonists, calcium flux assay in KISS1R-HEK293 cells (AID 1920064; active = well fitted curve in the direction sought with a large enough effect in the repeat runs; an effect the other way counts as inactive or inconclusive)
Outline: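 Agonist mode: intracellular calcium rise tracked at 1 s intervals over 3 min (480/540 nm) immediately after compound addition to dye-loaded KISS1R-HEK293 stable cells. Each compound tested at 15 concentrations in triplicate.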

[4] = G protein-coupled receptor (GPCR) small molecule agonists, calcium flux assay: HEK293 wild type cell line counter screen (AID 1920065)
Outline: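 Calcium flux counter screen: compound added in agonist mode at 15 concentrations in triplicate to dye-loaded parental HEK293 cells. Fluorescence (480/540) read kinetically for 3 min; ATP served as positive control.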

[5] = p53 small molecule agonists, cell-based qHTS assay with rat liver microsomes (AID 1963578)
Outline: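 p53RE-bla cells were exposed to compounds together with rat liver microsomes (0.5 mg/mL final) and NADPH (0.5 mg/mL final) for 16 h at 37 C, then read by LiveBLAzer beta-lactamase fluorescence after 2 h at room temperature.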

[6] = p53 small molecule agonists, cell-based qHTS assay with human liver microsomes: qHTS cell viability counter screen (AID 1963579); note: nearly all actives have a fitted effect of over 45% in size
Outline: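 p53RE-bla cells (4,000/well) were pre-incubated 5 h at 37 C, then given compounds in DMSO plus human liver microsomes (0.5 mg/mL final) and NADPH (0.5 mg/mL final) for 16 h at 37 C. Viability was read by CellTiter-Glo luminescence.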

[7] = p53 small molecule agonists, cell-based qHTS assay with rat liver microsomes: qHTS cell viability counter screen (AID 1963580); note: nearly all actives have a fitted effect of over 45% in size
Outline: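 After the beta-lactamase ratio was read, CellTiter-Glo was added to the same wells and luminescence measured at 30 min; cells had been treated 16 h at 37 C with compounds, rat liver microsomes and NADPH (0.5 mg/mL final each).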

[8] = p53 small molecule agonists, cell-based qHTS assay: qHTS cell viability counter screen (AID 1963581); note: nearly all actives have a fitted effect of over 45% in size
Outline: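 Counter screen read by CellTiter-Glo luminescence (ATP content, 30 min at room temperature), run in the same wells as the beta-lactamase reporter read. HCT-116 p53RE-bla cells saw compounds for 16 h at 37 C.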

[9] = p53 small molecule agonists, cell-based qHTS assay (AID 1963582; active = well fitted activation curve with a large enough effect in the signal ratio in the repeat runs, not every such curve was filed as active; the % refers to the signal ratio)
Outline: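 Read-out is beta-lactamase FRET fluorescence after 2 h at room temperature with LiveBLAzer B/G substrate. p53 response element-bla cells were treated 16 h at 37 C with compounds in DMSO, added 5 h after seeding.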

[10] = target: 5-hydroxytryptamine receptor 2A (Homo sapiens) (UniProt P28223); assay: 5-hydroxytryptamine receptor 2A (HTR2A) small molecule agonists, cell-based qHTS assay (AID 1963587); note: nearly all actives have a fitted effect of over 30% in size; note: potency is the fitted concentration of half-maximal effect
Outline: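 CHO cells stably expressing human HTR2A, plated 18 h, loaded with calcium dye 1 h at 37 C. Agonist mode: compounds added and intracellular calcium fluorescence recorded kinetically for 2 min at 1 sec intervals.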

[11] = target: Muscarinic acetylcholine receptor M1 (Homo sapiens) (UniProt P11229); assay: Cholinergic receptor muscarinic 1 (CHRM1) small molecule antagonists, cell-based qHTS assay (AID 1963588); note: nearly all actives have a fitted effect of over 40% in size; note: potency is the fitted concentration of half-maximal effect
Outline: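 Compounds were tested at 15 concentrations in three independent runs. Dye-loaded CHRM1-CHO cells were exposed 5 min at room temperature before stimulation by acetylcholine added at 50nM. Intracellular calcium was read kinetically on FDSS for 3 min.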

[12] = target: Muscarinic acetylcholine receptor M1 (Homo sapiens) (UniProt P11229); assay: Cholinergic receptor muscarinic 1 (CHRM1) small molecule agonists, cell-based qHTS assay (AID 1963589); note: nearly all actives have a fitted effect of over 35% in size
Outline: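 Agonist-mode calcium-flux screen: compounds at 15 concentrations, three independent runs, were pin-transferred onto dye-loaded human CHRM1-CHO cells. Fluorescence was then recorded kinetically every second over minutes.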

[13] = cAMP Responsive Elements (CRE) small molecule agonists, cell-based qHTS assay (AID 1963590)
Outline: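 Agonist mode: compound added to CRE-bla HEK 293T cells (2,000/well, 18 h after plating) for 3 h at 37 C/5% CO2. Reporter activity detected via FRET beta-lactamase substrate, 2 h room-temperature loading.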

[14] = target: Beta-2 adrenergic receptor (Homo sapiens) (UniProt P07550); assay: Adrenergic beta2 receptor (ADRB2) small molecule antagonists, cell-based qHTS assay (AID 1963592); note: series mostly up to about 92 µM; nearly all actives have a fitted effect of over 50% in size
Outline: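 Assay format: CHO-ADRB2 cells, 18-20hr seeding at 37C/5% CO2, then compound plus 1nM isoproterenol agonist mix for 0.5hr RT. Homogeneous time-resolved fluorescence cAMP detection after 1hr, expressed as 665/615 nm ratio.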

[15] = target: D(2) dopamine receptor (Homo sapiens) (UniProt P14416); assay: Dopamine D2 receptor (DRD2) small molecule agonists, cell-based qHTS assay (AID 1963594); note: nearly all actives have a fitted effect of over 35% in size
Outline: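 HEK293 cells stably expressing human DRD2, pre-treated with PDE inhibitor Ro20-1724 (0.1 mM final) and compound 10 min at room temperature, then stimulated with NKH477 (200nM […]) for 30 min. cAMP read by HTRF (665/620 nm).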

[16] = target: D(2) dopamine receptor (Homo sapiens) (UniProt P14416); assay: Dopamine D2 receptor (DRD2) small molecule antagonists, cell-based qHTS assay (AID 1963595; active = well fitted inhibition curve with a large enough effect in the signal ratio in the repeat runs, with a control signal flat; the % refers to the signal ratio; note: potency is the fitted concentration of half-maximal effect)
Outline: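 HTRF cAMP read-out at 665 and 620 nm emission (340 nm excitation). Antagonist mode: compounds were tested against 12 nM quinpirole in DRD2-HEK293 cells, with 200 nM NKH477 raising cAMP and 0.1 mM Ro20-1724 blocking its breakdown.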

[17] = p53 small molecule agonists, cell-based qHTS assay with human liver microsomes (AID 1963577)
Outline: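 p53RE-bla reporter cells were pre-incubated 5 h at 37 C, then treated with compounds plus human liver microsomes (0.5 mg/mL final) and NADPH (0.5 mg/mL final) for 16 h at 37 C. Beta-lactamase activity was read by LiveBLAzer fluorescence after 2 h at room temperature.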

[18] = cAMP Responsive Elements (CRE) small molecule antagonists, cell-based qHTS assay (AID 1963591; active = well fitted inhibition curve with a large enough effect in the signal ratio in the repeat runs, not every such curve was filed as active; the % refers to the signal ratio)
Outline: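 Antagonist mode: compounds are added alongside the adenylyl cyclase activator NKH477 (0.25 uM final) to CRE-bla HEK293T cells for 3 h. LiveBLAzer FRET substrate, 2 h at room temperature, reports bla expression.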

[19] = target: Beta-2 adrenergic receptor (Homo sapiens) (UniProt P07550); assay: Adrenergic beta2 receptor (ADRB2) small molecule agonists, cell-based qHTS assay (AID 1963593);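 note: CHO cells stably overexpressing human ADRB2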
Outline: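 CHO cells stably over-expressing ADRB2 were plated overnight at 37C, then dosed with compounds plus a stimulation mix containing 100uM IBMX and 25uM Ro-20-1724 for 0.5hr at room temperature. cAMP was measured by HTRF competition, 1hr.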

[20] = target: 5-hydroxytryptamine receptor 2A (Homo sapiens) (UniProt P28223); assay: 5-hydroxytryptamine receptor 2A (HTR2A) small molecule antagonists, cell-based qHTS assay (AID 1963586); note: nearly all actives have a fitted effect of over 45% in size
Outline: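 CHO cells stably expressing human HTR2A were plated for 18 h at 37 C, then loaded with calcium dye for 1 h. Compounds were preincubated 5 min at room temperature before DOI (4 nM solution) was added. Kinetic fluorescence was read for 3 min.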
% is set by controls: 0 for no effect and ±100 for the full control effect.

Beta-2 adrenergic receptor (Homo sapiens), sequence (P07550 whole entry, looked up): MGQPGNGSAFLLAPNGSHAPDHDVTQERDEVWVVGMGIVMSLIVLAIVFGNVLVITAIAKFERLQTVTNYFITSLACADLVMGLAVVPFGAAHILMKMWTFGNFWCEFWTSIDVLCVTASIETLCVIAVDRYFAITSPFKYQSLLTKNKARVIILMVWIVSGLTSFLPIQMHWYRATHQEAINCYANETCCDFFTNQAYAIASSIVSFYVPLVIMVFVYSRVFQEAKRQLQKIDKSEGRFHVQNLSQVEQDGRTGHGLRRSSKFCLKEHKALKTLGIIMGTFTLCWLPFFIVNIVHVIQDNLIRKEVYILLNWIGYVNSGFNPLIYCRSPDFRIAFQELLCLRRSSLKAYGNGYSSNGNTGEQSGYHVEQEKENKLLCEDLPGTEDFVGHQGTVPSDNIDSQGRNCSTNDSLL
KiSS-1 receptor (Homo sapiens), sequence (Q969F8 whole entry, looked up): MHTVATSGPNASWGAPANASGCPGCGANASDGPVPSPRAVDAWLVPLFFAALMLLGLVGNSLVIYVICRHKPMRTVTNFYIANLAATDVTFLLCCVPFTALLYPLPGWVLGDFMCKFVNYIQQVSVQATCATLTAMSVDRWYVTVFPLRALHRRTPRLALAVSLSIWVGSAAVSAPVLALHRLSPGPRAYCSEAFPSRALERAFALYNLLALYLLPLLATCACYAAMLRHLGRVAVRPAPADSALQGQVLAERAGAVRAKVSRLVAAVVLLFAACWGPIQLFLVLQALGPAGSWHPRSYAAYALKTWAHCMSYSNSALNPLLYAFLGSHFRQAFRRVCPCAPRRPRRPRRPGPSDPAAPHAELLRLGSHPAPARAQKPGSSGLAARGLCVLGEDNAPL
D(2) dopamine receptor (Homo sapiens), sequence (P14416 whole entry, looked up): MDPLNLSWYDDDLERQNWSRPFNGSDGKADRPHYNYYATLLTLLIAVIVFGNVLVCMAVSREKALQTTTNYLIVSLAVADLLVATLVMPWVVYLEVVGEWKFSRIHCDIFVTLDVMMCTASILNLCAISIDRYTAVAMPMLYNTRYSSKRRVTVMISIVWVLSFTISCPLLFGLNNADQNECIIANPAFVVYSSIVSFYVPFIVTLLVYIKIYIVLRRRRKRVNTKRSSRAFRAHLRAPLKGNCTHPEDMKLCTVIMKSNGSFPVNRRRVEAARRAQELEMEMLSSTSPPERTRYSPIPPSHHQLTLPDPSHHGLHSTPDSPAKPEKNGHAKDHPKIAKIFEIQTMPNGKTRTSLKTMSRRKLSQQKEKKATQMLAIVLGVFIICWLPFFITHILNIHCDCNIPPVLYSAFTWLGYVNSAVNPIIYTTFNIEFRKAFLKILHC
5-hydroxytryptamine receptor 2A (Homo sapiens), sequence (P28223 whole entry, looked up): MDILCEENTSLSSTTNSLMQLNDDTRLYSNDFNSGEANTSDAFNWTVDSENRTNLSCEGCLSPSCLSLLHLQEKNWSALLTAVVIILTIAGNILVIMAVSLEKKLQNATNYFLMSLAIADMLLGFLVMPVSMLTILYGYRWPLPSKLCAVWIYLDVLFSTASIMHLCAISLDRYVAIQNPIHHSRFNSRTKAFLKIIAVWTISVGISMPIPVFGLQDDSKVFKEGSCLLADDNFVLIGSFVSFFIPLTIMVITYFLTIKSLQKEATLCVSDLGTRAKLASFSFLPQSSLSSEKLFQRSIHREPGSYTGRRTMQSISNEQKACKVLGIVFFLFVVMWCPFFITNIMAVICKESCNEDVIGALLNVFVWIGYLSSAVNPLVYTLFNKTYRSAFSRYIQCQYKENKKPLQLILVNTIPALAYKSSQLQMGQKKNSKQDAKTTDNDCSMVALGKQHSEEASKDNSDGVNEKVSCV
Muscarinic acetylcholine receptor M1 (Homo sapiens), sequence (P11229 whole entry, looked up): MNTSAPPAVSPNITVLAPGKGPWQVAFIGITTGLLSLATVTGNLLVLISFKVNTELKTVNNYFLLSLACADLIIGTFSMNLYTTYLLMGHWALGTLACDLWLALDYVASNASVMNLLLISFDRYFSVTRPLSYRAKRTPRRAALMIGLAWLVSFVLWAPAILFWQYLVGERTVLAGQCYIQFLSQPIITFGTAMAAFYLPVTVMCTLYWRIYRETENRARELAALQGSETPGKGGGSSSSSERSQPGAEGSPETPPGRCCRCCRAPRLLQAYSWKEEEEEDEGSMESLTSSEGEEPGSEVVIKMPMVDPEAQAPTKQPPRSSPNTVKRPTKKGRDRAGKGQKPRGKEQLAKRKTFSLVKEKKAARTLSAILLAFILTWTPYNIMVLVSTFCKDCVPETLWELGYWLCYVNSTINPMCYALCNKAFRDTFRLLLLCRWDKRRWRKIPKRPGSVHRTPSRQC

CCOC(=O)C(O)c1ccccc1 (configuration not stated)
inactive: Potency [1] | Potency [2] | outcome [3] | outcome [4] | Potency [5] | Potency [6] | Potency [7] | Potency [8] | Potency [9] | Potency [10] | Potency [11] | Potency [12] | Potency [13] | Potency [14] | Potency [15] | Potency [16]

O=NN(CCCl)C(=O)NC1CCCCC1
inactive: Potency [1] | Potency [2] | outcome [3] | Potency [17] | Potency [5] | Potency [6] | Potency [7] | Potency [8] | Potency [9] | Potency [13] | Potency [18] | Potency [14] | Potency [19] | Potency [16]

NC(=O)c1cn(Cc2c(F)cccc2F)nn1
inactive: Potency [1] | Potency [2] | outcome [3] | outcome [4] | Potency [17] | Potency [5] | Potency [6] | Potency [8] | Potency [9] | Potency [10] | Potency [11] | Potency [12] | Potency [13] | Potency [18] | Potency [14] | Potency [19] | Potency [15] | Potency [16]

O=C1CCCCO1
inactive: Potency [1] | Potency [2] | outcome [3] | outcome [4] | Potency [17] | Potency [5] | Potency [7] | Potency [8] | Potency [20] | Potency [10] | Potency [11] | Potency [12] | Potency [13] | Potency [18] | Potency [14] | Potency [15] | Potency [16]

c1cc(N(CC2CO2)CC2CO2)ccc1Cc1ccc(N(CC2CO2)CC2CO2)cc1 (configuration not stated)
inactive: outcome [3] | outcome [4] | Potency [17] | Potency [5] | Potency [6] | Potency [8] | Potency [12] | Potency [14] | Potency [15] | Potency [16]
active: Potency [1] 43.3 µM | Potency [2] 21.7 µM

O=C(c1ccc(F)cc1)C1CCN(CCn2c(=O)[nH]c3ccccc3c2=O)CC1
inactive: Potency [1] | Potency [2] | outcome [3] | outcome [4] | Potency [5] | Potency [6] | Potency [7] | Potency [8] | Potency [9] | Potency [10] | Potency [11] | Potency [12] | Potency [14] | Potency [19] | Potency [15] | Potency [16]

CCCCCCCCCI
active: Potency [11] 8.55 µM
inactive: Potency [1] | Potency [2] | outcome [3] | outcome [4] | Potency [17] | Potency [5] | Potency [6] | Potency [8] | Potency [9] | Potency [20] | Potency [10] | Potency [12] | Potency [13] | Potency [18] | Potency [14] | Potency [15] | Potency [16]

Cc1cccn2c(=O)c(-c3nnn[nH]3)cnc12
inactive: activity change, negative = cytotoxicity [1] 0.925% [at 19 µM] | activity, positive = activation [2] -2.87% [at 19 µM] | activation [3] 0.024% [at 15.8 µM] | activation [17] 6.61% [at 13.5 µM] | activation [5] 0.054% [at 13.6 µM] | activity change, negative = cytotoxicity [6] -18.5% [at 13.5 µM] | activity change, negative = cytotoxicity [7] -1.1% [at 13.5 µM] | activity change, negative = cytotoxicity [8] -1.22% [at 13.5 µM] | activity, negative = inhibition [20] 5.08% [at 12.7 µM] | activation [10] 1.65% [at 15.9 µM] | activation [12] -0.574% [at 15.8 µM] | activity change, negative = inhibition [18] 5.45% [at 18.9 µM] | activity change, negative = inhibition [14] 1.4% [at 19 µM] | activity change, negative = inhibition [16] -1.25% [at 18.9 µM]

CN=C(NC#N)Nc1ccc(C2=NNC(=O)CC2C)cc1 (configuration not stated)
inactive: Potency [1] | Potency [2] | outcome [3] | outcome [4] | Potency [17] | Potency [6] | Potency [7] | Potency [8] | Potency [20] | Potency [10] | Potency [11] | Potency [12] | Potency [18] | Potency [14] | Potency [16]

N#C/C(=C1\SCC(c2ccccc2Cl)S1)n1ccnc1 (configuration not stated)
inactive: Potency [1] | Potency [2] | outcome [3] | outcome [4] | Potency [17] | Potency [6] | Potency [7] | Potency [8] | Potency [9] | Potency [20] | Potency [10] | Potency [12] | Potency [13] | Potency [14] | Potency [15] | Potency [16]

O=C1CC2(CCCC2)CC(=O)N1CCNCC1COc2ccccc2O1 (configuration not stated)
active: Potency [16] 0.75 µM
inactive: Potency [1] | Potency [2] | outcome [3] | outcome [4] | Potency [17] | Potency [5] | Potency [6] | Potency [7] | Potency [11] | Potency [12] | Potency [14] | Potency [19]

COc1cc2c(cc1OC)C(C(C(=O)N(CCc1ccc(OC)c(OC)c1OC)CCc1ccc(OC)c(OC)c1OC)c1ccccc1)=NCC2 (configuration not stated)
active: Potency [10] 12 µM
inactive: Potency [1] | Potency [2] | outcome [3] | outcome [4] | Potency [5] | Potency [6] | Potency [7] | Potency [8] | Potency [9] | Potency [20] | Potency [12] | Potency [15]

Cn1c(=O)cc(Oc2ccc(F)cc2F)c2cnc(NCC(C)(C)O)nc21
inactive: Potency [1] | Potency [2] | outcome [3] | outcome [4] | Potency [17] | Potency [6] | Potency [7] | Potency [8] | Potency [9] | Potency [20] | Potency [10] | Potency [11] | Potency [14] | Potency [19] | Potency [15] | Potency [16]

O=C(Nc1ccc(Cl)c(Cl)c1)C1CC1
inactive: Potency [1] | Potency [2] | outcome [3] | outcome [4] | Potency [17] | Potency [5] | Potency [7] | Potency [8] | Potency [9] | Potency [20] | Potency [10] | Potency [11] | Potency [12] | Potency [13] | Potency [18] | Potency [14] | Potency [15] | Potency [16]

C=CC1CO1 (configuration not stated)
inactive: Potency [1] | Potency [2] | outcome [3] | Potency [17] | Potency [5] | Potency [6] | Potency [7] | Potency [8] | Potency [9] | Potency [20] | Potency [10] | Potency [11] | Potency [12] | Potency [18] | Potency [14] | Potency [15] | Potency [16]

CC(C(=O)O)c1ccc2c(c1)Cc1cccnc1O2 (configuration not stated)
inactive: Potency [1] | Potency [2] | outcome [3] | outcome [4] | Potency [17] | Potency [5] | Potency [6] | Potency [7] | Potency [20] | Potency [10] | Potency [11] | Potency [12] | Potency [14] | Potency [15]
